Screening results as filed in PubChem.
A selection: hits, their analogues and other compounds. The true share with any hit is near 19%.
LASV entry inh: Lassa virus entry inhibition; Lassa virus pseudotype entry inhibition, cell reporter; Potency, µM (top dose mostly 37.9 µM), inactives show top-dose activity change, negative = inhibition, actives largely listed as inhibitors; actives 1.2% (n = 300,000); calls by dose curve; tested in HEK293 cells; further: potency means the concentration at half of the fitted maximal effect; on the % scale 0 is the no-effect control and ±100 the full control effect; nearly all actives have a fitted effect of over 50% in size
Shiga toxin inh: blocks Shiga toxin action in Vero cells; Vero cells, Shiga toxin protein synthesis inhibition reporter; inhibition, % at 38.7 µM; actives 9.2% (n = 290,000); in the data active means inhibition mostly above about 28%, no sharp cut-off; inactive means mostly below about 43%; further: 0% is about no effect
Pf growth 48h: inhibits P. falciparum growth in the first generation, 48 h; P. falciparum luciferase growth in erythrocytes, 48 h; actives 5.9% (n = 310,000); Potency, µM (series often up to 28.7 µM), for inactives: at the highest dose activity change, negative = inhibition, hits mostly inhibitors; AID 504832; further: potency means the concentration at half of the fitted maximal effect; on the % scale 0 is the no-effect control and ±100 the full control effect
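Luciferase-expressing parasites in RBCs, 2% Hct / 0.1% parasitemia final; RPMI 1640 + 0.5% Albumax; 37 C, 5% CO2, one generation; luminescence read-out, lower signal = inhibition.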
Cycloheximide cs: affects cycloheximide protein synthesis inhibition readout, counter-screen | actives 12% (n = 300,000) | cell reporter, cycloheximide protein synthesis inhibition counterscreen | AID 2314 | max response, %; in the data active means max response mostly above about 13%, no sharp cut-off; inactive means mostly below about 14%; further: read at 38.3 µM for the half of the compounds with a filed dose; 0% is about no effect
Pf growth 96h: inhibits malaria parasite growth, 96 h; P. falciparum luciferase reporter growth, 96 h; Potency, µM (doses to about 28.7 µM), for the others: top-dose activity change, negative = inhibition, usual class: inhibitors; actives 6.9% (n = 320,000); AID 504834; further: potency means the concentration at half of the fitted maximal effect; on the % scale 0 is the no-effect control and ±100 the full control effect
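Parasite growth measured via integrated firefly luciferase reporter in P. falciparum. Infected erythrocytes at 2% hematocrit, 0.05% parasitemia final were treated 96 hours at 37 C under 5% CO2, and luminescence was read.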
MARV entry inh: Marburg virus entry inhibition; AID 540276; Potency, µM (highest dose often 37.8 µM), for the others: at the top dose activity change, negative = inhibition, usual class: inhibitors; Marburg virus pseudotyped entry inhibition, cell reporter; actives 1.8% (n = 300,000); calls by dose curve; tested in HEK293 cells; further: potency means the concentration at half of the fitted maximal effect; on the % scale 0 is the no-effect control and ±100 the full control effect
* hit, by the source's call; i = inactive; ? = inconclusive; / = not tested or not shown; [ ] = remark or other dose. Unless noted, the call rests on the fitted dose curve; in most records, active means well fitted inhibition curve with a large enough effect; inconclusive means small, poorly fitted or top-dose-only effect, or another doubt; inactive means no such curve, though single readings can be large or run the other way.

SMILES	LASV entry inh	Shiga toxin inh	Pf growth 48h	Cycloheximide cs	Pf growth 96h	MARV entry inh
O=C(CSc1cccc[n+]1[O-])Nc1ccc2c(c1)OCCO2	?	25	30%	16*	32%	24%[46.1 µM]
Oc1ccc(Nc2ccc3ccccc3c2)cc1	-29%	/	/	/	/	-8%
CCOC(=O)Cn1cnc2c(cnn2-c2ccccc2)c1=O	/	42	-13%	21*	-17%	/
C/C(CCc1oc2ccc(Cl)cc2c1-c1ccc(C)o1)=N\O	-13%	20	-8%	0	-8%	-21%
CC(C)CCNC(=O)C(c1ccc(O)cc1)N(C(=O)C1COc2ccccc2O1)c1cccc(O)c1 (centres undefined)	?	-7	12µM*	1	?	?
Cn1c(SCC(=O)Nc2ccc(F)cc2)nnc1C1CC1	-2%	-13	11%	15	5%	20%[46.1 µM]
Cc1ccc(C(=O)c2cc3c(cc2N)OCCO3)cc1	/	1	5%	-3	-26%	0%
CCOc1ccc(NC(=S)N(CCc2c(C)[nH]c3ccc(C)cc23)Cc2ccncc2)cc1	-9%	-11	?	-3	?	2.3µM*
Cc1c(/C=N\NC(=O)c2csc3ccccc23)cnn1C	-15%	27*	17%	11	60%	-20%[46.1 µM]
O=C(NC(=S)Nc1cc([N+](=O)[O-])ccc1Cl)c1ccccc1	?	62*	/	41*	/	?
COc1cccc(Nc2nc(N)c([N+](=O)[O-])c(NCc3ccccc3)n2)c1	/	36	4.7µM*	0	12µM*	/
O=C(Cc1csc2ccccc12)NCc1cccc(Br)c1	9%[46.1 µM]	/	/	/	/	1%[46.1 µM]
O=C(NCc1ccco1)c1cc(-c2ccccc2)on1	19%	104*	121%	48*	/	19%
O=C(Nc1ncccc1Cl)C1COc2ccccc2O1 (centres undefined)	2%	161*	-85%	53*	/	12%
O=S(=O)(Nc1ccc(-c2nc3cccnc3s2)cc1)c1ccccc1F	4%	92*	40%	50*	28%	?
Cc1ccc(C(=O)CNc2ccc(C)c(Cl)c2)cc1	-2%	20	29%	27*	-3%	-1%
COCCn1c(=NC(=O)CCS(=O)(=O)c2ccccc2)sc2cc(C(=O)OC)ccc21	/	27	1%	-1	8%	/
CC1CC(C)CN(C(=O)C(Cc2ccccc2)n2cccc2)C1 (centres undefined)	-3%	30	?	-2	?	-20%
CN(Cc1ccccc1)C(=O)Nc1ccc2c(c1)N(C)C(=O)c1ccccc1S2	?	/	/	/	/	10µM*
O=C1/C(=C/c2ccc(Cl)cc2)SC(=S)N1CCC(=O)N1CCCCC1CCO (centres undefined)	/	7	-9%	-18	13µM*	/
c1ccc(Nc2scc(-c3ccccc3)[n+]2Cc2ccco2)cc1	/	158*	129%	52*	-69%	/
COc1ccc(NC(=S)Nc2cccc3ccccc23)cc1OC	/	18	?	30*	?	/
COc1ccccc1CCC(=O)Nc1ccc(OC)c(S(=O)(=O)N2CCOCC2)c1	8%	/	-8%	/	?	?
Cc1cc(N/N=C/c2ccccc2)nc(NCc2ccccc2)n1	?	14	2.3µM*	24*	1.5µM*	?
CCC(C)[C@H]1CNCCN1CCc1cccc(F)c1 (some centres undefined)	/	/	-2%	/	68%	/
SMILES	LASV entry inh	Shiga toxin inh	Pf growth 48h	Cycloheximide cs	Pf growth 96h	MARV entry inh
CC(OC(=O)COc1ccccc1[N+](=O)[O-])C(=O)Nc1ccc(N2CCOCC2)cc1 (centres undefined)	19%[46.1 µM]	73	51%	21	3%	?
CCOC(=O)N1CCN(C2=C(NS(=O)(=O)c3ccc(NC(C)=O)cc3)C(=O)c3ccccc3C2=O)CC1	/	21	?	15	9.3µM*	/
Cc1cc2n(n1)SC(Nc1cccc3ccccc13)N2 (centres undefined)	14%	52*	77%	27*	167%	0%
CCn1cc(C(=O)Nc2ccccc2C(=O)OC)c(=O)c2ccc(C)nc21	/	145*	i	51*	-26%	1%
Cc1ccc(S(=O)(=O)N2CCCCC2)cc1NC(=O)C1CC(=O)N(Cc2ccccc2)C1 (centres undefined)	3%	6	?	-1	-30%	-25%
CC(=O)Nc1ccc(-c2csc(NC(=O)C3CC(=O)N(c4ccc5c(c4)OCCO5)C3)n2)cc1 (centres undefined)	/	6	?	8	?	/
C/C(=N\NC(=O)c1c(Br)c(C)nn1C)c1ccc(NC(=O)c2ccoc2C)cc1	7%	40*	17%	44*	-10%	19%
COc1cc([N+](=O)[O-])ccc1NC(=S)Nc1cccc(C(=O)O)c1	0%	12	-10%	13	1.5µM*	8%
CC(=O)Nc1ccc(S(=O)(=O)NCCC(=O)Nc2ccc(C)c(Cl)c2)cc1	3%	-2	13%	-1	2%	2%
Cc1nc(NC(=O)/C=C/c2ccc(Cl)cc2Cl)sc1C(=O)N(C)C	14%	12	15%	-4	?	?
COc1ccc(CCNCC(=O)N2C(C)CCCC2C)cc1OC (centres undefined)	-13%	-14	?	-2	16%	-18%[46.1 µM]
S=C(Nc1ccc(Br)cc1Cl)N1CCCC1	21%	-18	-3%	-6	2.1µM*	-3%
Cc1ccc2oc(C(=O)N3CCN(c4cccc(C)n4)CC3)c(C)c2c1	?	/	22%	27*	?	1%
O=C(CSc1n[nH]c(=O)[nH]c1=O)c1cccc([N+](=O)[O-])c1	/	10	20%	-4	191%	/
O=C(c1cc(-c2ccco2)on1)N1CCN(C(c2ccccc2)c2ccccc2)CC1	-17%	33	12µM*	1	25%	?
O=C(N/N=C/c1ccc(Br)cc1)c1ccc(Br)o1	?	65*	39%	51*	36%	?
CCn1c(SCC(=O)N/N=C/c2c[nH]c3ccccc23)nnc1-c1ccc(C(C)(C)C)cc1	4.5µM*	4	?	1	10µM*	?
Cc1ccc(Cc2nnc3n(-c4cccc(C)c4)nc(C(=O)c4ccccc4)n3c2=O)cc1	-6%	-4	5.2µM*	-4	3.7µM*	?
Clc1cc(NCc2cccs2)ccc1N1CCOCC1	5%	57*	31%	46*	3%	?
Nc1nc(N)nc(-c2ccccc2)n1	/	-10	12%	0	?	/
COc1ccccc1C(=O)N1CCN(Cc2c[nH]c3ccccc23)CC1	-16%[46.1 µM]	-2	/	0	0%	1%[46.1 µM]
C=CCN(CC=C)Cc1nc(N)nc(Nc2ccccc2C)n1	/	-7	?	-2	9.3µM*	/
C#C[C@]1(O)CC[C@H]2[C@@H]3CCC4=CCCC[C@@H]4[C@H]3C(=C)C[C@@]21CC	/	/	?	/	9.5µM*	/
CCN(CC)S(=O)(=O)c1cccc(C(=O)N[C@H](C(=O)Nc2nc3ccc(F)cc3s2)C(C)C)c1	?	104*	13µM*	40*	2.6µM*	?
CC(C)NC(=O)CSc1nc2ccccc2c(=O)n1CCCOC(C)C	-18%	30	-9%	-4	0%	21%
